# According to PubChem BioAssay (NCATS):
# Results filed as inconclusive are left out. A call without a number means that no potency is given here. Unmarked numbers belong to inactive results. Active and inactive are the calls of the source. Calls come from the whole dose curve; as a rule, active = well fitted curve in the direction sought with a large enough effect; inconclusive = small, poorly fitted or top-dose-only effect, or another doubt; inactive = no such curve, though single readings can be large; an effect the other way counts as inactive or inconclusive.
# How the values were obtained:
# Hek293T = experiment: Primary qHTS to identify gynecologic anti-cancer compounds using libraries of approved drugs and bioactive compounds (AID 1345084); conditions: Gynecologic cancer cell panel viability, ATPlite luminescence, 48 h, control line for the selectivity index; series mostly up to 57.5 µM; note: nearly all actives have a fitted effect of over 55% in size
# Procedure, shortened: (§1)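 48 h compound exposure at 37 C, 5% CO2; five-point qHTS. ATPlite luminescence readout of cell ATP.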
# JEG-3 = experiment: as above; conditions: Gynecologic cancer cell panel viability, ATPlite luminescence, 48 h; series mostly up to 57.5 µM
# Procedure, shortened: as §1
# OV90 = experiment: as above; conditions: Gynecologic cancer cell panel viability, ATPlite luminescence, 48 h; series mostly up to 57.5 µM
# Procedure, shortened: as §1
# PA-1 = experiment: as above; conditions: Gynecologic cancer cell panel viability, ATPlite luminescence, 48 h; series mostly up to 57.5 µM
# Procedure, shortened: as §1
# SKOV3 = experiment: as above; conditions: Gynecologic cancer cell panel viability, ATPlite luminescence, 48 h; series mostly up to 57.5 µM
# Procedure, shortened: as §1
# Tov-21-G = experiment: as above; conditions: Gynecologic cancer cell panel viability, ATPlite luminescence, 48 h; series mostly up to 57.5 µM
# Procedure, shortened: as §1
# Tov112D = experiment: as above; conditions: Gynecologic cancer cell panel viability, ATPlite luminescence, 48 h; series mostly up to 57.5 µM
# Procedure, shortened: as §1
# [1] = Drug repurposing screens with cells derived from glioblastoma tumor samples (AID 1345199); conditions: GBM patient neurospheres viability, ATP luminescence, 48 h; note: nearly all actives have a fitted effect of over 40% in size; note: potency is the fitted concentration of half-maximal effect
# Procedure, shortened: (§2)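 Four patient lines of CD133+ GBM neurospheres were screened at several concentrations; hits were retested in those lines plus three slower-growing GBM lines, using 48-hour treatment and ATP-based viability.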
# astro = experiment: as above; conditions: viability, ATP luminescence, 48 h; series mostly up to 45.9 µM
# Procedure, shortened: as §2
# [2] = qHTS assay to identify inhibitors of the type 1 interferon - major histocompatibility complex class I in skeletal muscle: Counter screen cell viability and HiBit confirmation (AID 1347412); conditions: iHSKM muscle cells + IFN-b, HiBiT or CellTiter-Glo, 24 h; Potency: HiBiT; Viability, at 45.9 µM (top of the series); note: nearly all actives have a fitted effect of over 60% in size
# Procedure, shortened: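 Human myoblast knock-in line, 4.0 ng/ml IFN-beta stimulation, 24 h compound treatment. Endpoints: HiBiT lytic luminescence (HLA-B level) and CellTiter Glo (ATP). Dosing 12 concentrations, 3-fold steps, 46 uM highest final.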
# [3] = at 45.9 µM (top of the series), tumour line B
# [4] = at 45.9 µM (top of the series), tumour line D
# [5] = at 46.1 µM (top of the series), tumour line C
# [6] = at 46 µM (top of the series), tumour line A
# [7] = at 20 µM (top of the series), tumour line C
# [8] = at 21.2 µM (top of the series), tumour line B
# [9] = at 21.2 µM (top of the series), tumour line D
# [10] = at 21.3 µM (top of the series), tumour line A
Structure (SMILES),Potency (Hek293T),Potency (JEG-3),Potency (OV90),Potency (PA-1),Potency (SKOV3),Potency (Tov-21-G),Potency (Tov112D),"activity, negative = cell killing [1, 3] [%]","activity, negative = cell killing [1, 4] [%]","activity, negative = cell killing [1, 5] [%]",Potency ([1]; tumour line A),Potency (astro),"activity, negative = cell killing [1, 6] [%]",Potency [2],"activity, negative = cell killing [1, 7] [%]","activity, negative = cell killing [1, 8] [%]","activity, negative = cell killing [1, 9] [%]","activity, negative = cell killing [1, 10] [%]"
COc1ccc2c(c1)c1c3n2CCN(C)C3=NCC1,inactive,inactive,inactive,inactive,inactive,inactive,inactive,-1.83,-7.29,-23.1,12.6 µM (active),inactive,,,,,,
C=C[C@H]1CN2CC[C@H]1C[C@@H]2[C@@H](O)c1ccnc2ccc(OC)cc12,inactive,inactive,inactive,inactive,inactive,inactive,inactive,-7.35,-6.69,11.9,12.6 µM (active),inactive,,,,,,
CC(=O)N[C@@H](CCC(=O)O)C(=O)O,inactive,inactive,inactive,inactive,inactive,inactive,inactive,2.35,-7.45,-3.96,,inactive,-9.15,,,,,
O=C(O)CCNC(=O)c1ccccc1,inactive,inactive,inactive,inactive,inactive,inactive,inactive,-3.69,-10.8,-11.5,,inactive,-25.4,,,,,
CC(C)[C@@H]1CC[C@@H](C)CC1=O,inactive,inactive,inactive,inactive,inactive,inactive,inactive,-6.28,-8.45,-8.42,,inactive,-24.9,,,,,
CCN1CCN(C(=O)N[C@@H](C(=O)N[C@@H]2C(=O)N3C(C(=O)O)=C(CSc4nnnn4C)CS[C@H]23)c2ccc(O)cc2)C(=O)C1=O,inactive,inactive,inactive,inactive,inactive,inactive,inactive,-8.4,9.51,0.963,,inactive,-15,,,,,
CCCCCCCCCCCCCCCC(=O)O,inactive,inactive,inactive,inactive,inactive,inactive,inactive,-2.37,1.78,2.94,,inactive,-27.9,,,,,
CC1=C(C(=O)O)N2C(=O)[C@@H](NC(=O)[C@H](N)c3ccccc3)[C@H]2SC1,inactive,inactive,inactive,inactive,inactive,inactive,inactive,-0.246,-6.88,-1.45,,inactive,-19.6,inactive,,,,
OC[C@H]1O[C@@H]2O[C@H]3[C@H](O)[C@@H](O)[C@@H](O[C@H]4[C@H](O)[C@@H](O)[C@@H](O[C@H]5[C@H](O)[C@@H](O)[C@@H](O[C@H]6[C@H](O)[C@@H](O)[C@@H](O[C@H]7[C@H](O)[C@@H](O)[C@@H](O[C@H]8[C@H](O)[C@@H](O)[C@@H](O[C@H]1[C@H](O)[C@H]2O)O[C@@H]8CO)O[C@@H]7CO)O[C@@H]6CO)O[C@@H]5CO)O[C@@H]4CO)O[C@@H]3CO,inactive,inactive,inactive,inactive,inactive,inactive,inactive,-11.6,5.3,-14.8,,inactive,-16.2,,,,,
CC(=O)OCC1=C(C(=O)O)N2C(=O)[C@@H](NC(=O)CSc3ccncc3)[C@H]2SC1,inactive,inactive,inactive,inactive,inactive,inactive,inactive,-6.44,-23.6,-18.9,,inactive,-34.9,,,,,
CCCc1ncc(C[n+]2ccccc2C)c(N)n1,inactive,inactive,inactive,inactive,inactive,inactive,inactive,,,,,inactive,,,11.7,-1.46,-1.64,-22.4
NCc1ccccc1Sc1ccccc1CO,inactive,inactive,inactive,inactive,inactive,inactive,inactive,-12.4,-24,-18,35.5 µM (active),inactive,,,,,,
Cc1cc(NS(=O)(=O)c2ccc(N)cc2)nc(C)n1,inactive,inactive,inactive,inactive,inactive,inactive,inactive,-14.8,-16.4,-10.5,,inactive,-27.1,,,,,
OC1C(O)C(O)C(O)C(O)C1O (stereo unspecified),inactive,inactive,inactive,inactive,inactive,inactive,inactive,-13.8,-13.1,-1.34,,inactive,-17.2,,,,,
O=C(O)CCC(=O)Nc1ccc(S(=O)(=O)Nc2nccs2)cc1,inactive,inactive,inactive,inactive,inactive,inactive,inactive,,,,,inactive,,,-5.75,2.8,-10.2,-13.6
